Results taken from PubChem BioAssay (NCI).
This is part of a sample that, as a whole, favours compounds with a hit. Of some 83,000 tested, about 20% had one in any assay.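 For each line, cells grew in 96-well plates with the test compound present at a single concentration for 48 hours.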 Active and inactive are the calls of the source. Rule for the calls: active = growth percent below 10; inactive = the rest.

What was measured:
Experiment in all cases: NCI-60 one-dose screen, 48 h (100 = growth as untreated, 0 = no growth, -100 = all killed)
Conditions in all cases: 10 µM unless noted
[1] = test system: HCT-15 colon
[2] = test system: HT29 colon
[3] = test system: SNB-75 CNS
[4] = test system: SNB-19 CNS
[5] = test system: U251 CNS
[6] = test system: PC-3 prostate
[7] = test system: SK-MEL-5 melanoma
[8] = test system: UACC-62 melanoma
[9] = test system: LOX IMVI melanoma
[10] = test system: SK-MEL-28 melanoma
[11] = test system: SK-MEL-2 melanoma
[12] = test system: EKVX NSCLC
[13] = test system: SN12C renal
[14] = test system: UO-31 renal
[15] = test system: TK-10 renal
[16] = test system: ACHN renal
[17] = test system: A498 renal
[18] = test system: CCRF-CEM leukemia
[19] = test system: MOLT-4 leukemia

Measured: growth

CCC1CN2C(=N1)c1ccccc1-c1cc(Cl)ccc12 (configuration not stated)
inactive: [1] 18.3% | [3] 42.6% | [4] 26.2% | [5] 14.8% | [6] 21.6% | [10] 70.7% | [12] 22.9% | [13] 18.5% | [15] 34.7% | [17] 56.9% | [18] 13.4%
active: [2] 5.27% | [7] -5.14% | [8] 3.38% | [9] 2.76% | [11] -14.9% | [14] -43% | [16] 2.38% | [19] -24.8%

CC(C(C(=O)N1CCCCC1)N1CCCCC1)N1CCCCC1 (configuration not stated)
inactive: [1] 107% | [2] 105% | [3] 100% | [4] 103% | [5] 97.9% | [6] 107% | [7] 112% | [8] 102% | [9] 107% | [10] 107% | [11] 111% | [12] 112% | [13] 102% | [14] 94.9% | [15] 101% | [16] 116% | [17] 119% | [18] 116% | [19] 79.8%

CN(C)c1ccc(/C=N/N=C(N)N)cc1
inactive: [1] 49% | [2] 26.4% | [3] 66.5% | [4] 74.2% | [5] 60.2% | [6] 83.8% | [7] 47.3% | [8] 72.7% | [9] 70.5% | [10] 81.7% | [11] 78.6% | [12] 89.3% | [13] 82.3% | [14] 72.5% | [15] 106% | [16] 98.5% | [17] 17.7% | [18] 104% | [19] 83.2%

CC(C)(C)OC(=O)N1CC(Cn2cc(C(F)(F)F)c3c(Cl)ncnc32)C1
active: [1] -41.4% | [2] -62.2% | [3] -52.5% | [4] -89.8% | [5] -98% | [6] -75% | [7] -84.6% | [8] -78.1% | [9] -86.9% | [10] -79.6% | [11] -77.4% | [13] -25.4% | [14] -95.1% | [18] -26.6% | [19] -37.5%
inactive: [12] 50.3% | [15] 115% | [16] 73.5% | [17] 34.2%

COc1ccc(OC)c(NCC(=O)n2nc(/C=C\c3ccc(O)c(OC)c3)cc2/C=C\c2ccc(O)c(OC)c2)c1
inactive: [1] 17.5% | [3] 25.5% | [4] 16.7% | [6] 23.2% | [8] 15.8% | [10] 21.2% | [12] 28.7% | [13] 21.5% | [15] 16.4% | [16] 18.6% | [17] 34.1%
active: [2] -70.2% | [5] 4.56% | [7] 9.05% | [9] 9.71% | [11] 0.648% | [14] 5.1% | [18] 5.46% | [19] 7.73%

O=C1c2ccccc2C(=O)c2c(NCCN=Cc3c(O)ccc4ccccc34)cccc21
active: [18] -46.1%
inactive: [1] 77% | [2] 88% | [3] 84% | [4] 84.9% | [5] 83% | [6] 84.5% | [7] 86.7% | [8] 85.8% | [9] 66.7% | [10] 117% | [11] 107% | [12] 73.3% | [13] 85.2% | [14] 49.9% | [15] 94.2% | [16] 65.3% | [17] 80.7% | [19] 76.9%

CN(C)c1ccc(/C=N/n2c(-c3cc(F)c(Cl)cc3Cl)nn(CN3CCOCC3)c2=S)cc1
inactive: [1] 103% | [2] 110% | [3] 97.7% | [4] 99.4% | [5] 89% | [6] 103% | [7] 92.3% | [8] 94.8% | [9] 96.1% | [10] 108% | [11] 104% | [12] 107% | [13] 103% | [14] 69.1% | [15] 107% | [16] 98.6% | [17] 77.9% | [18] 92.4% | [19] 88.8%

CCOC(=O)c1cnc2c(OC)ccc(OC)c2c1Cl
inactive: [1] 107% | [2] 117% | [3] 82.7% | [4] 114% | [5] 109% | [6] 93.6% | [7] 107% | [8] 109% | [9] 91.1% | [10] 120% | [11] 127% | [12] 115% | [13] 110% | [14] 88.3% | [15] 106% | [16] 100% | [17] 91.8% | [19] 113%
active: [18] 5.54%

Nc1nc(Cl)cc(NCc2ccc(CNc3cc(Cl)nc(N)n3)cc2)n1
inactive: [1] 100% | [2] 110% | [3] 78.3% | [4] 100% | [5] 98.6% | [6] 109% | [7] 58.4% | [8] 98.3% | [9] 79.5% | [10] 120% | [11] 74.1% | [12] 70.4% | [13] 106% | [14] 84.3% | [15] 124% | [16] 92.7% | [17] 73.7% | [18] 107% | [19] 70.7%

N#CC(C#N)=C(C#N)c1c[nH]c2ccccc12
inactive: [1] 73.3% | [2] 80.4% | [3] 79.6% | [4] 92.9% | [5] 86.3% | [6] 73.1% | [7] 92.8% | [8] 82.9% | [9] 82.3% | [10] 108% | [11] 90.9% | [12] 73% | [13] 79% | [14] 63.9% | [15] 98.9% | [16] 73.4% | [17] 101% | [18] 65.5% | [19] 75.7%

Nc1ccc(S(=O)(=O)Nc2cc(I)cc(I)c2)cc1
active: [18] -9.38% | [19] -69.4%
inactive: [1] 112% | [2] 107% | [3] 97.6% | [4] 116% | [5] 106% | [6] 97.2% | [7] 105% | [8] 107% | [9] 104% | [10] 105% | [11] 97.7% | [12] 124% | [13] 115% | [14] 99.7% | [15] 107% | [16] 120% | [17] 77.7%

COc1cc(-c2nc3ccccc3s2)ccc1OCc1nc2n(n1)S(=O)(=O)c1ccccc1N2c1ccccc1
inactive: [1] 99.2% | [2] 104% | [3] 103% | [4] 105% | [5] 98.1% | [6] 96.7% | [7] 84.2% | [8] 97.8% | [9] 93.2% | [10] 110% | [11] 98.5% | [12] 95.4% | [13] 108% | [14] 82.4% | [15] 121% | [16] 107% | [17] 100% | [18] 112% | [19] 80.5%

NC(N)=N/N=C/c1ccc([N+](=O)[O-])cc1
inactive: [1] 105% | [2] 105% | [3] 83.4% | [4] 109% | [5] 105% | [6] 94.5% | [7] 100% | [8] 91.6% | [9] 96% | [10] 109% | [11] 115% | [12] 102% | [13] 96.7% | [14] 82.6% | [15] 112% | [16] 106% | [17] 79.7% | [18] 112% | [19] 97.5%

COc1ccc(-c2coc3c(CO)c(O)ccc3c2=O)cc1
inactive: [1] 43.2% | [2] 85.8% | [3] 115% | [4] 72.5% | [7] 58.7% | [8] 32.5% | [10] 88.8% | [11] 19.2% | [12] 72.1% | [13] 10.1% | [14] 24.3% | [15] 75.2% | [16] 20.8% | [17] 68.6% | [18] 45.2% | [19] 91.3%
active: [5] -58.9% | [6] -27.7% | [9] -27.9%

O=C(Cn1c2ccccc2c2ccncc21)N/N=C/c1c[nH]c2ccccc12
inactive: [1] 93.4% | [2] 44.2% | [3] 31% | [4] 53.4% | [5] 19.7% | [6] 78.8% | [8] 21.2% | [9] 33.3% | [10] 56.5% | [11] 95.3% | [12] 91.2% | [13] 38.8% | [14] 103% | [15] 113% | [16] 77.7% | [17] 104% | [18] 43.8% | [19] 53.4%
active: [7] 4.85%

O=C1OC(=O)C2C3CC(c4ccccc43)C12 (configuration not stated)
inactive: [1] 94.5% | [2] 112% | [3] 89.4% | [4] 107% | [5] 97.4% | [6] 92.1% | [7] 112% | [8] 105% | [9] 103% | [10] 116% | [11] 125% | [12] 99.3% | [13] 113% | [14] 76.2% | [15] 123% | [16] 90.1% | [17] 110% | [18] 98.8% | [19] 104%

COC(=O)c1oc2c(C(=O)/C=C/c3ccc(OC)cc3)c(OCCN3CCOCC3)ccc2c1C
active: [1] -57% | [2] -20.4% | [3] -26.8% | [4] -2.78% | [5] -81.7% | [6] 8.1% | [7] -100% | [8] -0.039% | [9] -85.3% | [10] 4.47% | [11] -30.6% | [12] 9.46% | [14] -66.4% | [16] -34.5% | [17] -47.7% | [19] -20.5%
inactive: [13] 17.5% | [15] 25.4%
